Data: PubChem BioAssay AID504339 (National Center for Advancing Translational Sciences (NCATS), 2011)
The whole screen tested about 390,000 compounds, of which about 17,000 (4.4%) were called active. Not shown: some 8% with an inconclusive outcome. The sample holds actives, similar compounds and a random draw of the others, so the mix is not that of the screen. Unmarked numbers belong to inactive results. Calls follow the shape of the dose curve; as a rule, active = well fitted inhibition curve with a large enough effect; inconclusive = small, poorly fitted or top-dose-only effect; inactive = no such curve, though single readings can be large or run the other way.

Target: Lysine-specific demethylase 4A (Homo sapiens) (UniProt O75164)
Sequence (O75164 whole entry, looked up, the tested form may be a part): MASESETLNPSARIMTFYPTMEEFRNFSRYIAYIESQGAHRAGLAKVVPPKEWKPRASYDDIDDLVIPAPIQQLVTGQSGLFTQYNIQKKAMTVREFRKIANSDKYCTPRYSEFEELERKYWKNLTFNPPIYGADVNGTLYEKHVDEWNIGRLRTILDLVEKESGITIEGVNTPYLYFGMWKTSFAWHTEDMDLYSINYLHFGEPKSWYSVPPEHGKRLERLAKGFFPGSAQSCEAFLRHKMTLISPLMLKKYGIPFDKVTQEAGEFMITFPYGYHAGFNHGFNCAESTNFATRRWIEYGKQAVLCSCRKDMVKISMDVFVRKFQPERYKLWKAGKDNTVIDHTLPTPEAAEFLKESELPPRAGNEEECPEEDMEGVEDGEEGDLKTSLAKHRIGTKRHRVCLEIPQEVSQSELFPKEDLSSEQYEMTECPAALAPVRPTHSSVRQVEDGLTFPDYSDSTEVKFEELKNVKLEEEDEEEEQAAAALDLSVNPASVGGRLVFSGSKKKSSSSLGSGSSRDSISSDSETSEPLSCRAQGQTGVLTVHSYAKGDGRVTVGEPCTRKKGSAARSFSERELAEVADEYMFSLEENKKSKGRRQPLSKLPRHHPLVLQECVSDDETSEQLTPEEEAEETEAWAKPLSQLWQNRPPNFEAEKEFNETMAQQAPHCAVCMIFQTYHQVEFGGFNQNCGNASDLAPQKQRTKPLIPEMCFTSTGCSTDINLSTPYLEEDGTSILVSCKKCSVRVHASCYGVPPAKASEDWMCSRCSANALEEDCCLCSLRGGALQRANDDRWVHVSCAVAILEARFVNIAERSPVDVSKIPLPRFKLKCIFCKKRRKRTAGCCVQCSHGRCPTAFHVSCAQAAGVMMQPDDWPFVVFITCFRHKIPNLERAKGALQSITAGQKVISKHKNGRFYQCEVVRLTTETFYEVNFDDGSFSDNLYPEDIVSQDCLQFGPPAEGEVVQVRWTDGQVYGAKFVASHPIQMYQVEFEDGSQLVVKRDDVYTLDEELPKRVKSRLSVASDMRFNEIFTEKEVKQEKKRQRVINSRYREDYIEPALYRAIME
Assay: qHTS Assay for Inhibitors of JMJD2A-Tudor Domain; also: nearly all actives have a fitted effect of over 50% in size
Conditions: AlphaScreen JMJD2A-Tudor / H3K4me3 peptide binding; series mostly up to 114 µM; activity change, negative = inhibition: at the top concentration
Description: JMJD2A is a jumonji-domain-containing lysine demethylase that uses Fe(II) together with 2-OG to effect oxidative demethylation of histones. Methylation is one of many […] modification that affect epigenetic transcription. […] It is proposed that the functions of JmjD2A binding to the histones, is to maintain marks after they are installed and to spread the modifications by […], establishing a self-propagating cycle for rapid methylation over a large area of chromatin. […] Thus, small molecule targeting of the JMJD2A-tudor domain interaction with its target methylhistone mark is expected to enable sophisticated experiments probing the fine regulatory pathways leading to selective demethylation of a given methyllysine locus based on the methylation state of adjacent histone marks. A quantitative high throughput AlphaScreen has been developed to identify small molecule inhibitors based on a protocol published by NCGC and SGC [4].
Although AlphaScreen has significant advantages with its utility in a variety of epigenetic target assays, the primary screening data provided in this deposition should be used with caution due to the prevalence of screening artifacts. The top compound concentration tested was high (>100uM) in this assay, which increases number of actives and potential artifacts. An AlphaScreen counterscreen is highly recommended to be run against any putative actives to eliminate non-specific artifacts. Alternatively, one can use other AlphaScreen assays in PubChem to filter out promiscuous hits.
[1] Lee, J. et al. Distinct binding modes specify the recognition of methylated histone H3K4 and H4K20 by JMJD2A-tudor. Nat Struct Mol Biol. 15(1); 109-11. 2008. PMID: 18084306
[2] Yasgar, et al. Compound Management for Quantitative High-Throughput Screening. JALA. 2008 Apr;13(2):79-89. PMID: 18496600
[3] Inglese, et al. Quantitative high-throughput screening: a titration-based approach that efficiently identifies biological activities in large chemical libraries. Proc Natl Acad Sci. 1;103(31):11473-8. 2006. PMID: 16864780
[4] Quinn et al. A homogeneous method for investigation of methyl-dependent protein-protein interactions in epigenetics. Nucleic Acids Res., 38(2):e11. 2010. PMID: […]
[5] Baell,Holloway. New substructure filters for removal of pan assay interference compounds (PAINS) from screening libraries and for their exclusion in bioassays. J Med Chem. 53(7):2719-40. 2010. PMID: 20131845
NIH Molecular Libraries Probe Production Network [MLPCN]
NIH Chemical Genomics Center [NCGC]
Structural Genomics Consortium (SGC)
To each well of a 1,536w plate, 2ul of JMJD2A-Tudor (final 100nM) and 1ul biotinylated histone peptide methylated at Lys4 [b-H3(1-18)K4me3] (final 50nM) were added in 1x PBS buffer, pH 7.4, containing 0.01% Tween-20, using a nanoliter dispenser. Formation of a protein-peptide complex proceeded at room temperature for 30 min. A Kalypsys pin-tool transferred 23nl of library compound solution in DMSO to each well. Following a 30 min incubation of the protein-peptide complex with compounds at room temperature, a mixture of 40 µg/mL each streptavidin-coated donor and nickel chelate acceptor AlphaScreen beads (final 10 µg/mL) was added in a 1ul dispense for a final volume of 4ul, followed by a brief centrifugation (1000 rpm, 1 min). Plates were incubated protected from the light for 20 min at room temperature. Microplates were then read on an EnVision multilabel plate reader using the 1,536 plate HTS AlphaScreen aperture (excitation time 80 ms, measurement time 240 ms).
% is scaled to controls: 0 for no effect and ±100 for the full control effect; potency is read from the fitted curve at half-maximal effect.

Structure (SMILES)	activity change, negative = inhibition	Potency
CC(=O)N1CCN(c2ccc(NCc3ccc(C(C)C)cc3)cc2)CC1	–	44.7 µM (active)
COc1ccc(NC(=S)NCC2CCN(c3ccc(OC)cc3)C2)cc1 (centres undefined)	–	35.5 µM (active)
CCn1c(SCC(=O)c2ccc3ccccc3c2)nnc1-c1cccs1	–	79.4 µM (active)
O=C(NCCc1ccccc1)C(=O)NCC(c1ccco1)S(=O)(=O)c1ccccc1 (centres undefined)	-9.42%	–
CCn1c(=O)c2cc(C(=O)NCCc3ccc(Cl)cc3)sc2c2ccccc21	-11.4%	–
Cc1ccc(NC(=O)C2CC2)cc1S(=O)(=O)N1CCOCC1	-17.9%	–
O=C(CN1CCOCC1)Nc1ccccc1	-10.5%	–
Cc1ccc(NC(=O)/C(=C\c2ccccc2)NC(=O)c2ccco2)cc1	-1.39%	–
Cc1ccccc1NC(=O)CSC(=O)c1ccccc1	–	89.1 µM (active)
C#CCOCCOCCOCCNc1nc(N2CCN(C(=O)CCCCCCCCCCNC(=O)[C@H](CCCCN)n3cc(C)nn3)CC2)nc(N2CCN(C(=O)CCCCCCCCCCNC(=O)[C@H](CO)n3cc(CCCSC)nn3)CC2)n1	–	56.2 µM (active)
O=C(NCc1ccc2c(c1)CCN2C(=O)c1ccccc1)c1ccccc1	-5%	–
O=C(Nc1cccc(Cl)c1N1CCOCC1)c1ccc2c(c1)OCCO2	-11.1%	–
CCOC(=O)c1nnn(CC(=O)NC(=O)Nc2ccccc2F)c1C(=O)OCC	-9.21%	–
COC(=O)c1cc(NC(=O)CCc2c(C)nc3c4c(C)cc(C)nc4nn3c2C)cc(C(=O)OC)c1	-13.2%	–
CCn1c2ccccc2c2cc(NC(=O)COc3ccc(C)cc3C)ccc21	-4.5%	–
Cc1ccc(-c2cc(C(=O)Oc3ccccc3Cl)no2)cc1C	101%	–
CC(=O)Nc1ccc(S(=O)(=O)N2CCN(C3CCCCCCC3)CC2)cc1	-30.2%	–
O=[N+]([O-])c1ccc(N(CCO)Cc2ccccc2)c([N+](=O)[O-])c1	-35.1%	–
O=C(NCCc1ccccc1)c1cnc2sc(N3CCCC3)nn2c1=O	-0.333%	–
CCOC(=O)CC1C(=O)NCCN1c1nc2c(C)cccn2c(=O)c1/C=C1\SC(=S)N(C(C)CC)C1=O (centres undefined)	-31.1%	–
COc1cccc2c(O)cc(=O)n(C)c12	-1.39%	–
CCc1ccc(CNCc2c(C(=O)O)n(Cc3ccc(F)cc3Cl)c3cc(OC)ccc23)cc1	-18.7%	–
CCN(CC)CCCN=Cc1c(O)n(-c2ccc(C)cc2)c(=O)c2ccccc12	-18.3%	–
Cc1cc(C)nc(Nc2n[nH]c(-c3ccccc3N)n2)n1	–	2.24 µM (active)
CCCn1c2ccccc2c2cnn(CC(=O)NCC3CCN(Cc4ccc(C)cc4)CC3)c(=O)c21	-28.4%	–

Structure (SMILES)	activity change, negative = inhibition	Potency
Cc1oc2ncnc(N3CCCCC3)c2c1C(=O)N1CCN(c2cccc(Cl)c2)CC1	-35.6%	–
OCCn1c(-c2ccccc2)csc1=Nc1ccccc1	–	56.2 µM (active)
COc1ccc(-c2nn(-c3ccccc3)cc2CN2CCCO2)c(F)c1	-26%	–
COc1ccc(CNC(=O)Cc2coc3ccc(C(C)C)cc23)cc1	-7.64%	–
CCCn1c2ccccc2c2cnn(CC(=O)N(C)c3ccccc3CC)c(=O)c21	-26.7%	–
Cn1nnnc1SCCNCc1ccc(Cl)c(Cl)c1	-11.6%	–
CC(=O)c1ccc(N2CCN(C3C(=O)c4ccccc4N3C(C)=O)CC2)cc1 (centres undefined)	-15.3%	–
CCOC(=O)C1CCCCN1Cc1ccc(OC)c(OC)c1OC (centres undefined)	–	2.24 µM (active)
N#Cc1nc(/C=C/c2ccc(F)cc2)oc1NCc1ccc(F)cc1	-8.8%	–
O=C(NCCCn1ccnc1)C(=O)NCC1OCCN1S(=O)(=O)c1cc(F)ccc1F (centres undefined)	–	39.8 µM (active)
CCN(CCCNC(=O)Cn1ncc2c3ccccc3n(C)c2c1=O)Cc1ccccc1	-12.1%	–
Cc1oc(-c2ccccc2)nc1Cn1c(SCc2cccc(C(F)(F)F)c2)nc2cccnc21	-35%	–
Cc1nc(NC(=O)CN(C)S(=O)(=O)c2ccc(Cl)cc2)sc1C	-30.8%	–
CCc1nc2ccc(C(=O)N3CCN(c4cc(Cl)ccc4C)CC3)cc2nc1CC	-25.3%	–
O=C(CSc1cn(CC(=O)N2CCOCC2)c2ccccc12)Nc1ccccc1	-5.13%	–
Cc1ccccc1CNC(=O)C1CCCN(S(=O)(=O)N(C)c2ccc(F)cc2)C1 (centres undefined)	3.66%	–
CCS(=O)(=O)c1nc(S(=O)(=O)c2ccc(C)cc2)c(NCc2ccc(Cl)cc2)s1	-5.37%	–
Cc1cccc(C(CC(=O)NCC2(c3ccccc3)CCCC2)c2ccccc2)c1O (centres undefined)	-5.84%	–
Cc1cc(C)nc(S/C=C/C(=O)c2ccccc2)n1	-6.35%	–
C=CCNC(=S)N/N=C/c1ccc(C)s1	-23.5%	–
CCc1nn(CC(=O)N2CCN(c3cccc(C(F)(F)F)c3)CC2)c(=O)c2cc3occc3n12	-7.05%	–
COc1ccc(OC)c(NC(=O)C2CCCN(S(=O)(=O)c3ccc4c(c3)CCCC(=O)N4)C2)c1 (centres undefined)	-25.2%	–
CC(Sc1nnc(COc2ccccc2)n1-c1ccccc1)C(=O)O (centres undefined)	-15.1%	–
CCOC(=O)C1CCCN(CC(=O)Nc2cc(C)c3c(=O)oc4ccccc4c3n2)C1 (centres undefined)	-12%	–
